In PubChem BioAssay (NCATS):
Records with an inconclusive call do not appear. Active and inactive are the calls of the source. Calls follow the shape of the dose curve; as a rule, active = well fitted inhibition curve with a large enough effect; inconclusive = small, poorly fitted or top-dose-only effect; inactive = flat fitted curve, though single readings scatter.

Experiment: P-glycoprotein substrates identified in KB-8-5-11 adenocarcinoma cell line, qHTS therapeutic library screen (AID 1346987); also: nearly all actives have a fitted effect of over 65% in size
Conditions: KB-8-5-11 (P-gp overexpressing) viability, CellTiter-Glo, 72 h; series mostly up to 44.5 µM; activity change, negative = cytotoxicity: at the top concentration
Summary of the method: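 Luminescence from CellTiter-Glo, read 5 min after addition, quantified survival of KB-8-5-11 (P-gp-overexpressing) cells exposed to compounds for 72 h. AC50 was derived from concentration-response curves.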
% is scaled to controls: 0 for no effect and ±100 for the full control effect; potency is read from the fitted curve at half-maximal effect.

Row | SMILES | Potency | activity change, negative = cytotoxicity | outcome
1 | Nc1c(CC(=O)O)cccc1C(=O)c1ccccc1 | inactive |  | 
2 | O=[N+]([O-])c1cn2c(n1)OC[C@@H](OCc1ccc(-c3ccc(OC(F)(F)F)cc3)nc1)C2 |  | -4.02% (inactive) | 
3 | C=CC(C)(C)C12CC3C(=O)N4C(CC5(C(C)(C)C=C)c6ccccc6NC45)C(=O)N3C1Nc1ccccc12 (stereo not drawn) |  | -12% [at 17.3 µM] (inactive) | 
4 | CC(C)Oc1ccc(-c2cnc3c(-c4ccnc5ccccc45)cnn3c2)cc1 |  | -14.7% (inactive) | 
5 | N#Cc1ccc(COC[C@H]2O[C@@H](n3c(NCc4ccc(Cl)c(Cl)c4)nc4c(N)ncnc43)[C@H](O)[C@@H]2O)cc1 |  |  | inactive [at 17.3 µM]
6 | O=C(O)[C@@H](O)[C@H](O)[C@H](O)[C@@H](O)C(=O)O (tested in a mixture with another compound) |  | 8.11% (inactive) | 
7 | C=C(C)C(=O)O[C@H]1/C(C=O)=C\CC/C(CO)=C/[C@H]2OC(=O)C(=C)[C@@H]2[C@@H]1OC |  | 2.9% (inactive) | 
8 | CN1CCC(NC(=O)c2cc(-c3c(O)cc(O)cc3Oc3ccc([N+](=O)[O-])cc3)on2)CC1 | 11.6 µM (active) |  | 
9 | COc1cc(NC(=O)c2cccc(-n3cc(NC(=O)Nc4cccc(C)c4)cn3)c2)cc(OC)c1OC |  | 4.53% (inactive) | 
10 | Cn1ccc(NC(=O)c2cc(Oc3ccc(C(=O)N4CCC4)c(F)c3)c3c(c2)OC(C)(C)C3)n1 |  | -14.5% (inactive) | 
11 | CCNc1nc(Nc2cc(F)c(C(=O)N3CCOCC3)cc2OC)ncc1C(F)(F)F | 9.2 µM (active) |  | 
12 | CC#CCC(C)[C@H](O)/C=C/[C@@H]1[C@H]2c3cccc(CCCC(=O)O)c3O[C@H]2C[C@H]1O (stereo partly drawn) |  | 6.96% (inactive) | 
13 | C=C[C@]1(C)C[C@H](O)[C@H]2C(=C)C(=O)O[C@@H]2[C@H]1C(=C)CO |  | -8.2% (inactive) | 
